Rows were chosen to be rich in hits. Some 4.7% of all compounds tested hit in one or more screens of this group.
eIF4H inh: inhibitors of RNA binding by human eIF4H; eIF4H fluorescence polarization binding assay; inhibition, % at 35 µM; hit rate 0.94% among 290,000;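 note: calls also rest on retests at 20 µM and on dose response follow-up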
ALR inh: human ALR oxidase inhibition via reduced H2O2; purified ALR, DTT oxidation, H2O2 HRP-luminol luminescence; inhibition, % (no concentration beside the values); hit rate 3.8% among 290,000; P55789;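 active = mean replicate inhibition above about 79%, with every replicate also reaching it, limit read from the data; inconclusive = only one of the two criteria met; inactive = mean below limit and not every replicate reaching it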
Target sequence (P55789 whole entry, looked up): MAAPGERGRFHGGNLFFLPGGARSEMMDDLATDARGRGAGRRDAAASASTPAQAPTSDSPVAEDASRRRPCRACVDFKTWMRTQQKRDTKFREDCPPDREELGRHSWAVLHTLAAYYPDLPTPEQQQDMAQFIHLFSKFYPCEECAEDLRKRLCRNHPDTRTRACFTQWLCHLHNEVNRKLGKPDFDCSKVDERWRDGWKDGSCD
PABP FP inh: PABP-poly(A) binding inhibition. PABP-poly(A) RNA binding, fluorescence polarization. inhibition, % at 35 µM. hit rate 1% among 290,000. AID 2014;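 note: calls also rest on retests at 20 µM and on dose response follow-up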
SUMO HTRF inh: SUMOylation inhibition; HTRF SUMOylation assay, SAE1/SAE2 + UBC9, in vitro; inhibition, % at 35 µM; hit rate 0.36% among 290,000; AID 2006; in the data active = inhibition above about 50%, passing the limit was not always enough; inconclusive = no clear call, values can overlap the other calls
MLLE-PAM2 inh: blocks PAM2 peptide binding to the PABP1 MLLE domain; P11940; GST-MLLE / FITC-PAM2 fluorescence polarization; inhibition, % at 20 µM; hit rate 0.36% among 360,000; AID 588489; in the data active = inhibition above about 35%, passing the limit was not always enough;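 note: plate controls were DMSO wells with GST-MLLE for no effect and wells lacking GST-MLLE protein for full effect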
Efflux pump inh: antifungal efflux pump inhibition, Nile Red retention; S. cerevisiae Candida pump triplex; inhibition, % at 10 µM; hit rate 0.44% among 330,000;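 active = plate passing quality check with inhibition over a set limit, or well fluorescence over plate mean plus 4 SD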;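 note: Nile Red retained in pooled yeast measured as flow cytometry median fluorescence; 0% = buffer negative control and 100% = Enniatin B positive control; higher means more Nile Red kept so more efflux inhibition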
Active calls of the source: *; ? = inconclusive; . = not tested or not shown. Unless noted, the rule behind the calls is not given here.

SMILES | eIF4H inh | ALR inh | PABP FP inh | SUMO HTRF inh | MLLE-PAM2 inh | Efflux pump inh
O=C(O)CCN1c2ccccc2Sc2ccccc21 | -13 | 82* | 6 | -16 | -10 | 0
CCN(C(=O)CSc1nnc(-c2ccc(OC)cc2)n1C(C)C)C1CCS(=O)(=O)C1 (stereo unspecified) | . | 2 | . | . | 6 | 0
CCOc1ccc(-c2nc(CSCC(=O)NCCCN3CCCC3=O)c(C)o2)cc1 | . | 99* | . | . | 3 | 0
N#Cc1ccsc1NC(=O)COC(=O)CCCSc1nc2ccccc2s1 | 102* | -5 | 122* | 2 | -18 | 0
CC(NS(C)(=O)=O)C(c1cccs1)N1CCN(c2ccccc2F)CC1 (stereo unspecified) | . | . | . | . | 1 | 0
COc1cc2c(cc1OC)CN(C(=O)Cn1ccccc1=O)CC2 | 79* | -9 | 37 | -11 | -1 | 0
N#Cc1c(-c2ccco2)cc(-c2ccccn2)nc1N | 70* | -4 | 63* | 42 | -26 | 0
Cc1nn(CC(=O)NCC(C)c2ccccc2)c(=O)c2cccn12 (stereo unspecified) | -5 | -16 | -8 | -7 | -4 | 0
CC1=NN(c2ccccc2)C(=O)/C1=C/C=C/C=C/N(C)C | ? | 96* | -6 | -22 | -158 | 1
Cc1[nH]n(-c2ccccc2)c(=O)c1Sc1ccc(Cl)cc1 | -6 | 22 | 1 | 31 | 24 | 0
Cc1nc2nc(C)c(NS(=O)(=O)c3ccc4c(c3)CCCC4)c(=O)n2[nH]1 | 0 | . | 13 | -6 | -10 | 0
COc1ccc(-n2c(Cc3cccs3)nnc2SCC(=O)Nc2ccc3c(c2)OCCO3)cc1 | -1 | 0 | 4 | -2 | -29 | 0
O/N=C\c1cccn1-c1nccs1 | 10* | -25 | 64* | 14 | -2 | 0
CSc1nc(SCC(N)=O)c2c3c(sc2n1)CN(C)CC3 | 27 | -12 | 22 | 16 | 3 | 0
COc1ccc(S(=O)(=O)N2CCCCC2)cc1NC(=O)CCNC(=O)c1ccco1 | . | . | . | . | -1 | .
O=c1[nH]n2c(=O)c3c([nH]c2c1N=Nc1cccc(Cl)c1)CCC3 | 3 | 35 | -3 | -15 | 17 | 0
CCC(=O)N1CCN=C1SCc1cccc(F)c1 | -4 | 97* | 1 | 13 | -8 | 0
CCCCCCNC(=O)c1cc(S(=O)(=O)N2CCc3ccccc32)ccc1F | 5 | -8 | -4 | 4 | 14 | 0
Cc1ccc(-c2nc3ccccc3[nH]2)s1 | 14 | 44 | 28 | 8 | 16 | 0
COc1ccc2c(c1OC)C(=O)N(c1cccc(/C=C/C(=O)O)c1)C2 | 8 | 43 | 8 | -2 | -1 | 0
CCOc1ccc(C2C(C(=O)c3ccc(C)o3)=C(O)C(=O)N2c2nc(C)c(C(=O)OC)s2)cc1 (stereo unspecified) | 2 | 97* | -13 | 18 | -84 | 0
CC(=O)Oc1ccccc1/C=C/c1ccc2ccccc2[n+]1C | 18 | 32 | 73* | 6 | -114 | 0
N=C1S/C(=C\c2ccco2)C(=O)N1c1nccs1 | 95* | . | 3.2* | 94* | 7 | 0
Cc1ccc2c(c1)c(C)c(C)n2CC(O)CN1CCCCC1C (stereo unspecified) | 1 | 95* | 11 | 4 | -7 | 0
Cc1noc(NS(=O)(=O)c2ccc(N/C=C/C(=O)c3ccc(F)cc3)cc2)c1C | -10 | 8 | 9 | 14 | -4 | 0
SMILES | eIF4H inh | ALR inh | PABP FP inh | SUMO HTRF inh | MLLE-PAM2 inh | Efflux pump inh
CC1=NN(c2ccc(C)cc2)C(=O)/C1=C\C=C\c1ccccc1 | 7 | -4 | 11 | 1 | -93 | 0
C[C@H]1CN([C@@H](C)CO)S(=O)(=O)c2ccc(-c3cncnc3)cc2O[C@H]1CN(C)C(=O)NC1CCCC1 | . | . | . | . | -6 | .
CC(NC(=O)CCn1c(=S)[nH]c2ccsc2c1=O)c1ccccc1 (stereo unspecified) | -5 | 95* | -7 | 6 | -28 | 0
CC1(C(=O)NCCCN2CCOCC2)Oc2cccnc2NC1=O (stereo unspecified) | -1 | 4 | -4 | 22 | 5 | 0
O/N=C/c1cn(-c2ccccc2)nn1 | -7 | -5 | -8 | 9 | 0 | 0
CCOC(=O)N/N=C/c1ccc(N2CCOCC2)s1 | -2 | 99* | 21 | -38 | 16 | 0
O=C(CN1CCCc2ccccc21)N/N=C/c1ccc(O)cc1O | 14 | 98* | -6 | -18 | -55 | 0
CSc1nsc(SCC(=O)Nc2cccc(NC(C)=O)c2)n1 | -7 | 99* | 10 | 3 | 10 | 0
Cc1csc(NC(C)c2nc3cc(Cl)c(Cl)cc3n2CCCO)n1 (stereo unspecified) | . | 45 | . | . | -116 | 0
